{"source": "PubChem BioAssay AID618", "about": "(Sanford-Burnham Center for Chemical Genomics, 2007)", "note": "The whole screen tested about 87,000 compounds, of which about 540 (0.62%) were called active. The sample holds actives, similar compounds and a random draw of the others, so the mix is not that of the screen. The rule behind the calls is not given here. Results with a measured potency or affinity are listed apart.", "data": [{"assay": "inhibitors of MT1-MMP promoter transcription, cell-based, luciferase reporter, luminescence (AID 618);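 note: actives suppress MT1-MMP promoter-driven transcription so potencies describe inhibitors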", "conditions": "MT1-MMP promoter luciferase reporter cells", "values": [{"smiles": "Cc1cccc(N2CCN(C(=O)c3ccncc3)CC2)c1C", "outcome": "inactive"}, {"smiles": "CCc1nnc(NC(=O)CN2C(=O)c3ccccc3S2(=O)=O)s1", "outcome": "inactive"}, {"smiles": "O=S(=O)(c1ccc(Oc2ccc(S(=O)(=O)N3CCOCC3)cc2)cc1)N1CCOCC1", "outcome": "inactive"}, {"smiles": "O=C(NCCc1ccc(Cl)cc1)c1nnc(Cc2ccc(Cl)cc2)o1", "outcome": "inactive"}, {"smiles": "CCOC(=O)c1cnc(SCC(=O)c2ccc(C)cc2)nc1N", "outcome": "inactive"}, {"smiles": "Nc1ccc2oc(-c3cc(Br)ccc3Cl)nc2c1", "outcome": "inactive"}, {"smiles": "CCc1ccc2[nH]c(=O)c(C(c3nnnn3Cc3ccccc3)N3CCOCC3)cc2c1", "note": "(configuration not stated)", "outcome": "inactive"}, {"smiles": "CC(=O)NCCOc1cccc(OCCNC(C)=O)c1", "outcome": "inactive"}, {"smiles": "Cc1ccc2c(c1)CCCN2C(=O)C1CCCO1", "note": "(configuration not stated)", "outcome": "inactive"}, {"smiles": "Cc1nn2cc(-c3ccccc3)nc2[nH]c1=O", "outcome": "inactive"}, {"smiles": "CCCC(=O)Nc1ccc(-c2nc3cc(C)c(C)cc3o2)cc1", "outcome": "inactive"}, {"smiles": "C=CCn1c(C)cc(C(=O)CSc2nc3ccccc3o2)c1C", "outcome": "inactive"}, {"smiles": "Cc1nc2ccccc2c(=O)n1C1CCCCCC1", "outcome": "inactive"}, {"smiles": "COC(=O)N1[C@H](C)C=C[C@]1(Cc1ccccc1)C(=O)O", "outcome": "active"}, {"smiles": "COC(=O)c1ccc(Oc2nc(C)cc(Oc3ccccc3)n2)cc1", "outcome": "inactive"}, {"smiles": "CC(C)Nc1ncnc2c1cnn2-c1ccccc1", "outcome": "inactive"}, {"smiles": "O=C(O)CSC1CC(=O)N(c2ccc(Cl)c(Cl)c2)C1=O", "note": "(configuration not stated)", "outcome": "inactive"}, {"smiles": "COc1cccc(-c2cc(C(=O)Nn3cnnc3)c3ccccc3n2)c1", "outcome": "inactive"}, {"smiles": "CS(=O)(=O)Nc1ccccc1C(=O)Nc1ccccc1Cl", "outcome": "inactive"}, {"smiles": "COc1ccccc1N1CCN(c2nc(C)nc3c2oc2ccccc23)CC1", "outcome": "active"}, {"smiles": "O=S(=O)(c1ccc2c(c1)nc(COc1ccc(Cl)cc1)n2CC1CCCO1)N1CCOCC1", "note": "(configuration not stated)", "outcome": "active"}, {"smiles": "CCc1nnc(NC(=O)CSc2nc3c(cc2C#N)CCC3)s1", "outcome": "inactive"}, {"smiles": "CCN(Cc1ccccc1)C(c1cc2cc(C)ccc2[nH]c1=O)c1nnnn1CCOC", "note": "(configuration not stated)", "outcome": "inactive"}, {"smiles": "COc1ccc(OC)c(S(=O)(=O)n2nc(-c3ccccc3)cc2N)c1", "outcome": "inactive"}, {"smiles": "COCCn1c(C)cc(C2=NNC(=Nc3ccc(Cl)cc3Cl)SC2)c1C", "outcome": "inactive"}, {"smiles": "CCOc1cc(/C=N/n2cnnc2)cc(Br)c1O", "outcome": "inactive"}, {"smiles": "CS(=O)(=O)N(CC(=O)NCCSC1CCCCC1)c1ccc2c(c1)OCO2", "outcome": "inactive"}, {"smiles": "N#Cc1c(/N=C/c2ccc(Br)s2)sc2c1CCC2", "outcome": "inactive"}, {"smiles": "COCCn1nnnc1C(c1ccc(OC)cc1OC)N1CCN(c2ccccc2F)CC1", "note": "(configuration not stated)", "outcome": "inactive"}, {"smiles": "COc1cccc(OCCSc2nnc3sc4ccccc4n23)c1", "outcome": "inactive"}, {"smiles": "CCCn1c(C)cc(-c2csc(N)n2)c1C", "outcome": "inactive"}, {"smiles": "Oc1ccc(CN2CCc3ccccc3C2)c2cccnc12", "outcome": "inactive"}, {"smiles": "COc1cc2c(cc1OC)C1C/C(=N\\O)C(CC(C)C)CN1CC2", "note": "(configuration not stated)", "outcome": "inactive"}, {"smiles": "C=CCNc1ncnc2c1cnn2-c1ccc(Cl)cc1", "outcome": "inactive"}, {"smiles": "CCN(C(=O)Cc1ccc(Br)cc1)C1CCCCC1", "outcome": "inactive"}, {"smiles": "CCN(CC(O)Cn1c2ccccc2c2ccccc21)S(=O)(=O)c1ccc(C)cc1", "note": "(configuration not stated)", "outcome": "inactive"}, {"smiles": "C=CCc1c(C)c(C#N)c2nc3ccccc3n2c1N1CCN(C)CC1", "outcome": "inactive"}, {"smiles": "FC(F)(F)c1cc(-c2ccco2)nc(-n2cnc3ccccc32)n1", "outcome": "inactive"}, {"smiles": "O=C(Nc1ncc(Cc2ccccc2)s1)C1COc2ccccc2O1", "note": "(configuration not stated)", "outcome": "inactive"}, {"smiles": "O=C(CSc1nnc(-c2ccc3c(c2)OCCO3)o1)N1CCCC1", "outcome": "inactive"}, {"smiles": "COc1ccc(OC)c(NC(=O)C2CCCNC2=O)c1", "note": "(configuration not stated)", "outcome": "inactive"}, {"smiles": "COc1cccc(-c2nnn(CCC(=O)O)n2)c1", "outcome": "inactive"}, {"smiles": "Clc1cc(NCc2cccs2)ccc1N1CCOCC1", "outcome": "inactive"}, {"smiles": "CC(C)(C)c1ccc(C(=O)Nc2cnccn2)cc1", "outcome": "active"}, {"smiles": "Cc1cccc(NC(=O)CSCc2c(C)noc2C)c1C", "outcome": "inactive"}, {"smiles": "CCOc1ccccc1NC(=O)CN(c1ccc(OC)cc1)S(=O)(=O)c1c(C)noc1C", "outcome": "inactive"}, {"smiles": "COc1cc(C(=O)N2CCN(c3cc(Cl)ccc3Cl)CC2)cc(OC)c1OC", "outcome": "active"}, {"smiles": "CCOC(=O)c1sc(Nc2ccc(C)cc2C)nc1C", "outcome": "inactive"}, {"smiles": "COc1ccccc1-c1nnc2n1N=C(c1ccc(O)c(O)c1)CS2", "outcome": "inactive"}, {"smiles": "Cn1c(-c2ccc(F)cc2)cnc1SCC(=O)N1CCCCC1", "outcome": "inactive"}, {"smiles": "CCNC1=C(Cl)C(=O)c2ccccc2C1=O", "outcome": "inactive"}, {"smiles": "CCOC(=O)c1nn(-c2ccc3c(c2)OCO3)cc1O", "outcome": "inactive"}, {"smiles": "O=C(CCCOc1ccccc1)N1CCN(c2ccccc2)CC1", "outcome": "inactive"}, {"smiles": "O=C(O)C1CCN(S(=O)(=O)c2ccc(Oc3ccccc3)cc2)CC1", "outcome": "inactive"}, {"smiles": "O=C(C1CCCN(Cc2ccccc2)C1)N1CCCCC1", "note": "(configuration not stated)", "outcome": "inactive"}, {"smiles": "CC(=O)NCCSCCNC(C)=O", "outcome": "inactive"}, {"smiles": "CCCCOC(=O)C(C)Nc1n[nH]c(=S)[nH]c1=O", "note": "(configuration not stated)", "outcome": "inactive"}]}]}
